Measured values as given in PubChem BioAssay AID1159580 (chemical genetic matrix, 2015).
Values joined by “and” are separate entries in the source; they are usually repeats but may differ in a detail not shown here. Identical values can stand only once. Among all 5,500 compounds or so, about 2,000 (36%) were called active. Another 18% or so got no clear call; they are omitted. No stated cut-off is given here; in the data, active means normalized growth mostly below about 0.91 (no sharp cut-off); inconclusive means no clear call, values can overlap the other calls; inactive means mostly above about 0.92. The list shows a part of the results.

Test: chemical genetic growth profiling, strain panel (AID 1159580);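 further: tested at 20 µM; growth read once vehicle control cultures reached saturation at 30 °C; 1 = growth at the plate median or of vehicle wells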
Details: S. cerevisiae deletion strains, growth OD

Measured: normalized growth

C[CH2][Hg][S]c1ccccc1C(=O)O
active: locus YAL013W, strain DEP1, stronger effect = lower value 0.0571 | locus YAL021C, strain ccr4, stronger effect = lower value 0.0644 | locus YAL026C, strain drs2, stronger effect = lower value 0.0601 | locus YAL030W, strain snc1, stronger effect = lower value 0.0549 | locus YBL061C, strain skt5, stronger effect = lower value 0.0584 | locus YBR009C, strain hhf1, stronger effect = lower value 0.0625 | locus YBR021W, strain FUR4, stronger effect = lower value 0.0826 | locus YBR023C, strain chs3, stronger effect = lower value 0.0607 | locus YBR171W, strain sec66, stronger effect = lower value 0.0719 | locus YBR229C, strain ROT2, stronger effect = lower value 0.0466 | locus YBR231C, strain swc5, stronger effect = lower value 0.0602 | locus YBR279W, strain paf1, stronger effect = lower value 0.0565 | locus YCL011C, strain gbp2, stronger effect = lower value 0.0545 | locus YCL016C, strain dcc1, stronger effect = lower value 0.0628 | locus YCL029C, strain bik1, stronger effect = lower value 0.0644 | locus YCL061C, strain MRC1, stronger effect = lower value 0.0624 | locus YCL069W, strain vba3, stronger effect = lower value 0.0582 | locus YCR088W, strain abp1, stronger effect = lower value 0.0571 | locus YDL005C, strain med2, stronger effect = lower value 0.0718 | locus YDL035C, strain GPR1, stronger effect = lower value 0.0506 | locus YDL040C, strain nat1, stronger effect = lower value 0.0559 | locus YDL074C, strain BRE1, stronger effect = lower value 0.0797 | locus YDL101C, strain DUN1, stronger effect = lower value 0.0547 | locus YDL134C, strain PPH21, stronger effect = lower value 0.0487 | locus YDL185W, strain tfp1, stronger effect = lower value 0.056 | locus YDL192W, strain arf1, stronger effect = lower value 0.0586 | locus YDR001C, strain nth1, stronger effect = lower value 0.0548 | locus YDR069C, strain doa4, stronger effect = lower value 0.0614 | locus YDR101C, strain arx1, stronger effect = lower value 0.0572 | locus YDR137W, strain rgp1, stronger effect = lower value 0.0826 | locus YDR150W, strain NUM1, stronger effect = lower value 0.058 | locus YDR159W, strain sac3, stronger effect = lower value 0.0891 | locus YDR162C, strain NBP2, stronger effect = lower value 0.0541 | locus YDR195W, strain ref2 0.117 | locus YDR297W, strain sur2, stronger effect = lower value 0.0559 | locus YDR318W, strain mcm21, stronger effect = lower value 0.0596 | locus YDR334W, strain swr1, stronger effect = lower value 0.06 | locus YDR335W, strain msn5, stronger effect = lower value 0.0577 | locus YDR388W, stronger effect = lower value 0.0549 | locus YDR392W, strain spt3, stronger effect = lower value 0.0928 | locus YDR502C, strain sam2, stronger effect = lower value 0.0576 | locus YEL003W, strain gim4, stronger effect = lower value 0.0526 | locus YEL037C, strain rad23, stronger effect = lower value 0.0545 | locus YEL061C, strain CIN8 (second series), stronger effect = lower value 0.058 | locus YEL061C, strain CIN8, stronger effect = lower value 0.0473 | locus YER015W, strain faa2, stronger effect = lower value 0.0585 | locus YER016W, strain bim1, stronger effect = lower value 0.059 | locus YER110C, stronger effect = lower value 0.0716 | locus YER111C, strain swi4, stronger effect = lower value 0.0734 | locus YER155C, strain BEM2 (second series), stronger effect = lower value 0.0849 | locus YER155C, strain BEM2, stronger effect = lower value 0.0624 | locus YER167W, strain BCK2, stronger effect = lower value 0.0502 | locus YFR010W, strain ubp6, stronger effect = lower value 0.0647 | locus YGL078C, strain dbp3, stronger effect = lower value 0.0538 | locus YGL086W, strain mad1, stronger effect = lower value 0.0535 | locus YGL167C, strain pmr1, stronger effect = lower value 0.0714 | locus YGL173C, strain kem1, stronger effect = lower value 0.0663 | locus YGL227W, strain vid30, stronger effect = lower value 0.059 | locus YGL240W, strain doc1, stronger effect = lower value 0.0734 | locus YGL248W, strain PDE1, stronger effect = lower value 0.0448 | locus YGL253W, strain hxk2, stronger effect = lower value 0.0514 | locus YGR078C, strain PAC10, stronger effect = lower value 0.0492 | locus YGR135W, strain pre9, stronger effect = lower value 0.0647 | locus YGR229C, strain SMI1, stronger effect = lower value 0.0574 | locus YGR252W, strain gcn5, stronger effect = lower value 0.152 | locus YHR013C, strain ard1, stronger effect = lower value 0.106 | locus YHR027C, strain rpn1, stronger effect = lower value 0.0612 | locus YHR030C, strain SLT2, stronger effect = lower value 0.0498 and 0.113 | locus YHR079C, strain IRE1 (second series), stronger effect = lower value 0.0541 | locus YHR079C, strain IRE1, stronger effect = lower value 0.123 | locus YHR094C, strain hxt1, stronger effect = lower value 0.0545 | locus YHR129C, strain ARP1, stronger effect = lower value 0.0546 | locus YHR142W, strain chs7, stronger effect = lower value 0.0696 | locus YHR200W, strain rpn10, stronger effect = lower value 0.057 | locus YIL066C, strain RNR3, stronger effect = lower value 0.0505 | locus YIL073C, strain SPO22, stronger effect = lower value 0.103 | locus YIL125W, strain kgd1, stronger effect = lower value 0.0543 | locus YIR030C, strain dcg1, stronger effect = lower value 0.0568 | locus YJL092W, strain hpr5, stronger effect = lower value 0.0555 | locus YJL095W, strain BCK1 (second series), stronger effect = lower value 0.0563 | locus YJL095W, strain BCK1, stronger effect = lower value 0.0505 and 0.109 | locus YJL115W, strain asf1, stronger effect = lower value 0.0695 | locus YJL129C, strain trk1, stronger effect = lower value 0.0829 | locus YJL134W, strain LCB3, stronger effect = lower value 0.0483 | locus YJL154C, strain vps35, stronger effect = lower value 0.0588 | locus YJL164C, strain tpk1, stronger effect = lower value 0.0629 | locus YJL166W, strain qcr8, stronger effect = lower value 0.0596 | locus YJL168C, strain set2, stronger effect = lower value 0.0562 | locus YJL187C, strain SWE1 (second series), stronger effect = lower value 0.0465 | locus YJL187C, strain SWE1, stronger effect = lower value 0.0547 | locus YJR043C, strain POL32, stronger effect = lower value 0.0607 | locus YJR066W, strain TOR1, stronger effect = lower value -0.000335
